Assay results from PubChem BioAssay (NCATS).
Records with an inconclusive call do not appear. Activity calls are given as the source filed them. Calls come from the whole dose curve; as a rule, active = well fitted inhibition curve with a large enough effect; inconclusive = small, poorly fitted or top-dose-only effect; inactive = no such curve, though single readings can be large or run the other way.

Biological target: Cytochrome P450 3A7 (Homo sapiens) (UniProt P24462)
Experiment: Cytochrome P450 family 3 subfamily A member 7 (CYP3A7) small molecule antagonists: luciferase biochemical qHTS assay (AID 1963596); note: nearly all actives have a fitted effect of over 40% in size
Conditions: P450-Glo CYP3A7 enzyme luminescence, 1 h; series mostly up to 57.4 µM; activity change, negative = inhibition: at the top concentration
Source text: National Center for Advancing Translational Sciences [NCATS] Assay Overview: Cytochrome P450 (CYP) enzymes are membrane-bound hemeproteins that play a key role in metabolism of drugs and xenobiotics. The CYP3A subfamily is the most abundant, representing 30% of the total adult hepatic CYP content, whereas CYP3A7 is found predominantly in human fetal liver and accounts up to 50% of the total fetal hepatic CYP content. Testing the effect of chemicals on CYP isozymes is useful to minimize the adverse drug reactions and toxicities in the drug development process. Chemicals were tested for their effect on CYP enzyme activities by using P450-Glo (TM) screening systems (Promega Corporation, Madison, WI). These systems provide a luminescent method containing proluciferin substrates and are converted to luciferin products by CYP isozymes. The luciferin products formed are detected with a luciferin detection reagent, and the amount of light produced is proportional to CYP activity. P450-Glo (TM) CYP3A7 screening system (Catalog. No. V8812) was used to detect the compounds that interfere with CYP3A7 activity. The positive control compound used for CYP3A7 assay is ketoconazole (Sigma-Aldrich, St. Louis, MO).
Assay Protocol Summary: Two ul of enzyme-substrate mix was dispensed into medium binding white/solid 1536-well plates (Greiner Bio-One North America Inc., Monroe, NC) using a Flying Reagent Dispenser (FRD, Aurora Discovery, San Diego, CA). Compounds dissolved in DMSO, and positive control (ketoconazole) were transferred to the assay plates at 23 nl using a Pintool station (Wako, San Diego, CA). The assay plates were incubated at room temperature for 10 min. Then 2 ul of NADPH regeneration solution was added to each well of the assay plates using an FRD and incubated at room temperature for 1 h. The reaction was stopped by adding 4 ul of detection reagent using an FRD and after 20 min incubation at room temperature the luminescence signal was measured using a ViewLux plate reader (Perkin Elmer, Shelton, CT). Data were expressed as relative luminescence units.
% is set by controls: 0 for no effect and ±100 for the full control effect.

Chain of Cytochrome P450 3A7 (Homo sapiens) (P24462 whole entry, looked up): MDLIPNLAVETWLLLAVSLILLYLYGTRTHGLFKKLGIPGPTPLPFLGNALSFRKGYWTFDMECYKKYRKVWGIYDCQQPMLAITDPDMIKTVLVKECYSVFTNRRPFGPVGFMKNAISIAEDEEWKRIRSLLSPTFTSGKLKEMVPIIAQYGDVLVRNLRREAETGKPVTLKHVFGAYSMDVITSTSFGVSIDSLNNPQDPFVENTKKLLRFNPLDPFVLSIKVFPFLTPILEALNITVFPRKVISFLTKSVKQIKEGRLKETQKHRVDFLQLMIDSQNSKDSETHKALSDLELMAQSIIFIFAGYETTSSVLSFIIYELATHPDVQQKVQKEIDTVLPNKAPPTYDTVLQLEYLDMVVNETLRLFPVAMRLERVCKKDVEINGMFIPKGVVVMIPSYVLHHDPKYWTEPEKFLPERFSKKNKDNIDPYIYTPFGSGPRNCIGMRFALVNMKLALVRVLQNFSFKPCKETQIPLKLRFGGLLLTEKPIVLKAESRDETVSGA

| SMILES | activity change, negative = inhibition | Potency |
| --- | --- | --- |
| C[C@@H]1CCC[C@H](C)N1 | 11.8% (inactive) | – |
| O=C(OCc1ccccc1)c1ccccc1 | 7.08% (inactive) | – |
| CCn1nnnc1NCc1ccc(C(C)C)cc1 | 0% (inactive) | – |
| Cc1ncc(CO)c(C=O)c1O | 7.61% (inactive) | – |
| CC(C)(C)CCN1C[C@@H]2C(CNC(=O)c3cc(Cl)cc(Cl)c3)[C@@H]2C1 (stereo not given in full) | -24.7% (inactive) | – |
| CN1C(=O)OC(C)(C)C1=O | -5.08% (inactive) | – |
| OCCc1ccccc1 | 104% (inactive) | – |
| CC[N+](CC)(CC)CCOC(=O)C(C1CCCC1)C1CCCC1 | -23.7% (inactive) | – |
| O=C1N=C(O)CN1/N=C/c1ccc(-c2ccc([N+](=O)[O-])cc2)o1 | 46.2% (inactive) | – |
| CC(=O)O[C@@H]1CC2C3CCc4cc(OC(=O)c5ccccc5)ccc4C3CCC2(C)[C@H]1OC(C)=O (stereo not given in full) | 1.23% (inactive) | – |
| FC(F)(F)Oc1ccc(-c2ccc3nnc(C(F)(F)F)n3c2)cc1 | 1.89% (inactive) | – |
| Nc1nc(-n2cc(C(=O)O)c(=O)c3cc(F)c(N4CC(O)C4)c(Cl)c32)c(F)cc1F | -7.53% (inactive) | – |
| CN(C)CCOC(c1ccccc1)c1ccccc1 | -27.2% (inactive) | – |
| Nc1ncnc(Nc2ccccc2)n1 | – | inactive |
| NC(=O)N1c2ccccc2C=Cc2ccccc21 | -9.69% (inactive) | – |
| Cc1cc(OCc2nc(-c3ccccc3Cl)cs2)ccc1OCC(=O)O | 0% (inactive) | – |
| Cc1ccc(S(=O)(=O)N[C@@H]2CCCC[C@H]2O)cc1 | -7.75% (inactive) | – |
| C[C@H](N)[C@H](O)c1cccc(O)c1 | -0.298% (inactive) | – |
| COC(=O)[C@H](Cc1cccc(C(=N)N)c1)[C@@H](C)NC(=O)c1ccc(-c2cc[n+]([O-])cc2)cc1 | -7.2% (inactive) | – |
| Cn1c(=O)c2c(ncn2C)n(C)c1=O | – | inactive |

| SMILES | activity change, negative = inhibition | Potency |
| --- | --- | --- |
| NC(Cc1c[nH]c2ccccc12)C(=O)NC(CCC(=O)O)C(=O)O (stereo not given) | -3.47% (inactive) | – |
| COc1cc(C)nc(-n2nc(C)cc2OC)n1 | 5.3% (inactive) | – |
| NC(=O)NC(=O)Cc1ccccc1 | 12.6% (inactive) | – |
| CN1CC(=O)N/C1=N/C(=O)Nc1cccc(Cl)c1 | 5.23% (inactive) | – |
| CC(=O)OCC(=O)[C@@]12N=C(C)O[C@@H]1C[C@H]1[C@@H]3CCC4=CC(=O)C=C[C@]4(C)[C@H]3[C@@H](O)C[C@@]12C | -22.7% (inactive) | – |
| CC1(C)OC[C@H](NC(=O)Nc2ccc(Br)cc2Br)[C@H](c2ccccc2)O1 | 0% (inactive) | – |
| C[C@H](O)C(=O)Nc1c(I)c(C(=O)NC(CO)CO)c(I)c(C(=O)NC(CO)CO)c1I | 1.54% (inactive) | – |
| CCN(CC)CCN | -1.45% (inactive) | – |
| C[C@@H](c1ncncc1F)C(O)(Cn1cncn1)c1ccc(F)cc1F (stereo not given in full) | 13.5% (inactive) | – |
| Cc1nc2n(c(=O)c1CCN1CCC(c3noc4cc(F)ccc34)CC1)CCCC2 | -0.445% (inactive) | – |
| Oc1c(I)cc(I)c2cccnc12 | – | inactive |
| COC(=O)c1ccc(C2C=C(c3ccc(Cl)cc3)Nc3nc4ccccc4n32)cc1 (stereo not given) | -3.89% (inactive) | – |
| CC(C)(C)NC[C@H](O)COc1cccc2c1CCCC2=O | 3.58% (inactive) | – |
| N[C@@H](COP(=O)(O)O)C(=O)O | 3.31% [at 23.9 µM] (inactive) | – |
| COc1cc2nc(-c3cc(F)ccc3O)nc(N[C@@H]3CNC[C@H]3C(C)(C)O)c2cc1OC | 0% (inactive) | – |
| C[C@H]1CO[C@@H]2Cn3cc(C(=O)NCc4ccc(F)cc4F)c(=O)c(O)c3C(=O)N12 | 20.7% (inactive) | – |
| c1ccc([C@H]2CN3CCSC3=N2)cc1 | – | inactive |
| Cc1ccc(Nc2nnc(-c3ccc([N+](=O)[O-])cc3)o2)cc1Cl | -12.6% (inactive) | – |
| CN(C)C(=O)c1cc2cnc(Nc3ccc(N4CCNCC4)cn3)nc2n1C1CCCC1 | -26.3% (inactive) | – |
| COc1ccc(CC2c3cc(OC)c(OC)cc3CC[N+]2(C)CCC(=O)OCCCCCOC(=O)CC[N+]2(C)CCc3cc(OC)c(OC)cc3C2Cc2ccc(OC)c(OC)c2)cc1OC (stereo not given) | 6.01% (inactive) | – |
